Screens (PubChem BioAssay)
Mito fusion act: qHTS Assay for Small Molecule Inhibitors of Mitochondrial Division or Activators of Mitochondrial Fusion. S. cerevisiae fusion-defective mutant growth rescue, CellTiterGlo 48 h. Potency, µM (doses to about 46.1 µM), without a hit: at the highest dose growth rescue (activation), actives largely listed as activators. 0.23% of 320,000 active. AID 485298, 2010; further: % of control where 0% means no effect; nearly all actives have a fitted effect of over 45% in size
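Luminescent cell viability in 1536-well qHTS format served as the measure of rescued growth in ts fusion-mutant S. cerevisiae cultured on non-fermentable YPEG for 48 hours at 37C.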
Abeta yeast res: qHTS for compounds that reverse cellular toxicity of Amyloid beta (A-beta) peptide in yeast: Primary Screen; Potency, µM (highest dose often 46.1 µM), hits mostly activators; 0.063% of 410,000 active; AID 1347071, 2019; yeast expressing A-beta42, growth rescue, OD600, 48 h; response scale: 0% DMSO, 100% iron-clioquinol control; further: nearly all actives have a fitted effect of over 55% in size
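Yeast A-beta toxicity model in growth medium with pinned compounds, 48 h at 30 C; growth read as absorbance at 600 nm. Normalized to FeCl3/clioquinol equimolar mix (positive) and DMSO (negative).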
FUS suppressor: qHTS for Suppressors of FUS Proteinopathy: Primary screen using FUS-linked yeast assay | Potency, µM (top dose mostly 76.6 µM), hits mostly activators | S. cerevisiae FUS-expressing, growth rescue, OD600, 24 h | 0.24% of 390,000 active | AID 1347120, 2019;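 further: plate controls were DMSO vehicle for no effect and reference control for full effect; nearly all actives have a fitted effect of over 55% in size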
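Cultures pregrown in 2.5% raffinose medium are shifted to minimal medium containing 2% galactose to express toxic FUS. Compounds are tested at several concentrations. After 24hr at 30C, growth is quantified at 600 nm absorbance.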
aSyn rescue: qHTS of alpha-syn Inhibitors. Yeast expressing alpha-synuclein, growth rescue, BacTiter-Glo, 24 h. Potency, µM (doses to about 46.1 µM), for the others: top-dose growth rescue (activation), hits mostly activators. 0.14% of 370,000 active. AID 652106, 2013; further: % of control where 0% means no effect; nearly all actives have a fitted effect of over 65% in size
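Screening used galactose-induced yeast with toxic alpha-synuclein levels, exposed to compound for 24 hr at 30 deg C. Cell growth, read with BacTiter-Glo luminescence, gave the measured signal.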
TDP43 rescue: qHTS of TDP-43 Inhibitors; TDP-43 expressing yeast growth rescue, BacTiter-Glo, 24 h; Potency, µM (series often up to 46.1 µM), without a hit: top-dose growth rescue (activation), most hits filed as activators; 1.8% of 410,000 active; AID 652104, 2013; further: % of control where 0% means no effect; nearly all actives have a fitted effect of over 50% in size
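Readout is BacTiter-Glo luminescence of cell growth, so inhibitors register as activators. TDP-43-expressing yeast at OD600=0.02 in galactose medium, after raffinose pregrowth to mid-log, were incubated with compound for 24 hr at 30 deg C.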
The depositor's hits bear a star; i = inactive; ? = inconclusive; nt = no result shown; [ ] = remark or other dose. Sampled rows, rich in hits. Any-hit rate of the full collection: about 2.2%. The call rests on the fitted dose curve; in most records, active means well fitted curve in the direction sought with a large enough effect; inconclusive means small, poorly fitted or top-dose-only effect, or another doubt; inactive means no such curve, though single readings can be large; an effect the other way counts as inactive or inconclusive. Potency means the concentration at half of the fitted maximal effect.

SMILES | Mito fusion act | Abeta yeast res | FUS suppressor | aSyn rescue | TDP43 rescue
COCC(=O)N(Cc1cc2cccc(C)c2[nH]c1=O)c1ccccc1 | 2% | i | i | -7% | -8%
O=C(CCSCc1ccccc1Cl)N1CCN(c2ccc(F)cc2)CC1 | nt | i | ? | nt | 16µM*
CN(C)CCN(C)C1CN(Cc2ccc([N+](=O)[O-])cc2)S(=O)(=O)C1 (stereo not drawn) | nt | i | i | 1% | 16%
O=C1N(CCCO)CCC12CCCCC2 | nt | nt | i | nt | nt
CCCCn1c(N)c(N(CCOC)C(=O)c2ccc(-n3c(C)ccc3C)cc2)c(=O)[nH]c1=O | -6% | i | i | 0% | -13%
O=C(NCC1CCCO1)c1ccc(C(=O)NCC2CCCO2)cc1 (stereo not drawn) | 5% | i | i | 3% | -20%
O=C(COc1ccccc1)NNC(=S)NC(=O)c1ccccc1 | -19% | ? | i | ? | 3.5µM*
CCOC(=O)c1ccc(NS(=O)(=O)c2ccc(Br)s2)cc1 | nt | i | i | nt | 18µM*
Cc1cccc(C)c1OCC(=O)NCC1COc2ccccc2O1 (stereo not drawn) | -5% | i | i | 2% | 16µM*
O=S(=O)(NCc1ccccc1)c1ccc(F)cc1Br | 17% | i | i | 0% | 18%
CCOc1cccc(C(=O)Nc2ccc(N3CCCC3)cc2)c1 | -1% | i | i | -4% | 1%[1.82 µM]
O=C(COc1ccccc1)NNC(=O)c1ccc(Cl)cc1 | -2% | i | i | -1%[1.84 µM] | 4%
NC(=O)C1CCN(c2nc(-c3ccc4c(c3)OCCCO4)cs2)CC1 | nt | nt | 25µM* | nt | nt
Cn1c(=O)c2c(O)c(Cc3ccccc3)c(=O)[nH]c2n(C)c1=O | 20µM* | i | i | -1% | 11%
O=CNc1cc(-c2ccccc2Oc2ccccc2)cn2c(-c3ccc(F)cc3)cnc12 | nt | i | ? | 20% | 16µM*
Oc1ccc(N=Cc2ccc(OCc3ccccc3)cc2)cc1 | -4% | i | i | 2% | 25µM*
Cc1ccc(S(=O)(=O)CCC(=O)c2cccc([N+](=O)[O-])c2)cc1 | -3% | i | i | -48% | 18µM*
CCOC(=O)c1cc(S(=O)(=O)N2CCN(c3ccc(C)cc3C)CC2)[nH]n1 | nt | i | ? | nt | 14µM*
CCc1ccc(NC(=O)Cn2c(C(=O)OC)cc3oc(C)cc32)cc1 | nt | i | i | nt | 1%
O=C1NC(c2cccc3ccccc23)Nc2ccc(Cl)cc21 (stereo not drawn) | nt | i | nt | 1% | 11µM*
COc1ccccc1NC(=O)c1cc2ccccc2o/c1=N\O | 3% | i | nt | -14% | 18µM*
c1ccc(N2CCN(c3nc4ccccc4n4cnnc34)CC2)cc1 | 18% | i | i | 5% | 35µM*
CCOC(=O)C1CCCCN1S(=O)(=O)c1ccc2c(c1)CC(C)N2C(=O)C1CCC1 (stereo not drawn) | 0% | nt | 25µM* | 10% | 24%
c1cc(N2CCCC2)ccc1C(c1nnnn1C1CCCCC1)N1CCOCC1 (stereo not drawn) | 0% | i | 40µM* | 27% | -7%
COc1ccc(Cl)cc1Cn1c(C)c(C(=O)NCc2cccc([N+](=O)[O-])c2)sc1=O | nt | i | ? | ? | 6%
SMILES | Mito fusion act | Abeta yeast res | FUS suppressor | aSyn rescue | TDP43 rescue
CCNC(=O)c1cc2c(c(-c3cccc(-c4cccc(C(=O)N(C)C)c4)c3)n1)[C@H](CCO)N(S(=O)C(C)(C)C)C2 (stereo partly drawn) | nt | i | i | 10% | -5%
COc1ccc([C@H]2CC(=O)C=C(c3cccc(Cl)c3O)C2)cc1OC | ? | i | i | 5% | 18µM*
Cc1ccc(CNc2cc(C)nc3nc(-c4ccc(C)cc4)nn23)cc1 | nt | i | i | -1% | 24%
COC(=O)[C@]12C[C@H](CC(=O)N3CCCC3)C(=O)N(Cc3ccc4c(c3)OCO4)C1=C[C@H](C(C)C)O[C@@H]2C1CC1 | nt | nt | i | nt | nt
Cc1ccc(CCNC(=O)CSCc2nc(-c3ccc(C)cc3)oc2C)cc1 | nt | i | i | nt | 25µM*
O=C(OC12CCCN(C1)/C(=C/c1ccc(Cl)cc1)C2)c1ccno1 (stereo not drawn) | nt | nt | i | nt | nt
COc1cc(-c2nn3c(C4CCCCC4)nnc3s2)cc(OC)c1OC | 3% | i | i | 0% | -10%
Cc1nn2c(-c3ccc(F)cc3)ccnc2c1Br | -4% | i | i | 14% | 15%
CCOC(=O)c1ccc(-n2c(CCC(=O)O)ccc2-c2ccc(Br)cc2)cc1 | nt | i | ? | nt | 2%
COc1cc(NC(=O)c2cccc(Cl)c2Cl)ccc1NC(=O)c1cc2ccccc2o1 | nt | i | i | nt | 12%
CC(C)c1onc(C(=O)Nc2cccc(Cl)c2)c1[N+](=O)[O-] | 2% | i | i | -5% | 10µM*
O=[N+]([O-])c1ccc(-c2c(-c3ccccc3)ncc3ccc(F)cc23)cc1 | ? | i | i | -24% | 18µM*
CC(C)(C)n1nc2c(c1NC(=O)c1ccc(S(=O)(=O)N3CCCC3)cc1)CSC2 | 0% | i | 16µM* | 2% | 0%
COCC(=O)Nc1nc2ccccc2s1 | 0% | i | i | -3% | -11%
CC(=O)c1ccc(OC(=O)Oc2ccc(C(C)=O)cc2)cc1 | nt | i | nt | -9% | -20%
CCCCN(C)C(=O)C1CCCN(S(=O)(=O)c2ccc3c(c2)CC(C)N3C(=O)C2CC2)C1 (stereo not drawn) | 1.1µM* | i | i | 4% | -42%
Cc1c(C(=O)OC(C)C(=O)N(C)Cc2ccccc2)oc2ccccc12 (stereo not drawn) | nt | i | i | 1% | 35µM*
CCn1nc(C)c2c(-c3ccccc3)cc(=O)n(C(C)C(=O)Nc3cc(C)ccc3C)c21 (stereo not drawn) | nt | i | i | nt | 4%
CCCCNC[C@@]12CO[C@H](c3ccc(Cl)cc3)N1[C@@H](c1ccc(Cl)cc1)SC2 | nt | nt | i | nt | nt
COc1ccc(CCNC(=O)Nc2ccc3c(c2)[C@]2(CC(=O)N(CC(C)C)C2c2ccccc2)C(=O)N3C)cc1OC (stereo partly drawn) | nt | nt | i | nt | nt
CC(=O)C1=C(C)Nc2ncnn2C1c1cccc(Br)c1 (stereo not drawn) | ? | i | i | -6% | -4%
CC1(C(=O)NS(=O)(=O)c2ccc(Cl)cc2)CCN1C(=O)C1(c2ccc(Cl)cc2)CCC1 (stereo not drawn) | nt | i | ? | -28% | 20µM*
COc1cccc2cc(C(=O)N3CC(C)OC(C)C3)c(=O)oc12 (stereo not drawn) | 3% | i | i | -4% | 4%
CCn1c(/C=C/c2ccc(F)cc2)nc2ccccc2c1=O | 3% | i | i | -13% | 22µM*
